A selection: hits, their analogues and other compounds. The true share with any hit is near 2.4%.
CHRM1 antagonist – antagonists of human M1 muscarinic receptor | actives 1.3% (n = 360,000) | AID 588852 | CHO-K1 hM1, Fluo-8 calcium fluorescence, ACh EC80 antagonist | inhibition, % at 3 µM;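 active means percent inhibition above its own plate's cutoff, namely the mean of that plate's compound wells plus 3 SD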;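 further: peak over basal fluorescence ratio during 140 s after agonist addition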
Target sequence (P11229 whole entry, looked up): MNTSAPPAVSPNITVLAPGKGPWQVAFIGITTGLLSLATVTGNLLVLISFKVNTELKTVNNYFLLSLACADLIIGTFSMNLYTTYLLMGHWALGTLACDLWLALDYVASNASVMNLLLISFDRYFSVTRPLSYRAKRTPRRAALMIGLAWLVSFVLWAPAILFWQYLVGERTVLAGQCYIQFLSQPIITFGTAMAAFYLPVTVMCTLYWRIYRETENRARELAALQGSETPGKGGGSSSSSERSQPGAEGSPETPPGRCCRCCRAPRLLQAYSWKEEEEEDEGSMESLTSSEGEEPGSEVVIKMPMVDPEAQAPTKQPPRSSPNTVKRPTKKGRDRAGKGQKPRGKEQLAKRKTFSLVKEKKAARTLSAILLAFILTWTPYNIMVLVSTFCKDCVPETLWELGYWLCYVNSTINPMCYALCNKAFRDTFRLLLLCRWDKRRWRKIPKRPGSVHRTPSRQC
CHO-K1 Ca PAM – M1 PAM counterscreen hit in parental CHO-K1 cells | activation, % at 3 µM | ATP EC20, Fluo-8 calcium fluorescence; 0% at ATP EC20, 100% at ATP max | AID 602247 | actives 0.02% (n = 360,000);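 active means activation above the run cutoff, the mean activation of all test compounds plus 3 SD, cut at about 40% in these data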;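 further: peak over basal fluorescence ratio in a 140 s read after ATP addition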
CHO-K1 Ca antag – M1 antagonist counterscreen hit in parental CHO-K1 cells; ATP-induced calcium, Fluo-8 fluorescence; inhibition, % at 3 µM; actives 0.6% (n = 360,000);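 active means inhibition above a per-plate cutoff, the plate's mean sample inhibition plus 3 SD, cut at about 24% in these data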
CHRM1 agonist – agonists of human M1 muscarinic receptor; actives 0.33% (n = 360,000); P11229; activation, % at 3 µM; CHO-K1 hM1, Fluo-8 calcium fluorescence, agonist mode; 0% DMSO, 100% acetylcholine EC100;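 active means activation above the run's mean compound activation plus 3 SD, cut at about 16% in these data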;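 further: peak over basal fluorescence ratio within a 140 s kinetic read after compound addition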
M1 PAM – human CHRM1 positive allosteric modulation. CHO-K1 hM1, Fluo-8 calcium fluorescence, ACh EC20; 0% = ACh EC20, 100% = maximal ACh. activation, % at 3 µM. actives 0.088% (n = 360,000). AID 588819; in the data active means activation above about 19%, passing the limit was not always enough
M1 ag parental – nonselective activator or artifact in parental CHO-K1 cells | Fluo-8 calcium fluorescence; scaled to maximal ATP response, vehicle zero | activation, % at 3 µM | actives 0.48% (n = 360,000) | AID 602248; in the data active means activation above about 15%;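 further: untransfected CHO-K1 host cells lacking M1 receptor as counterscreen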
Large screens that a line does not name were inactive.

COC(=O)c1ccc(CN2CCC(n3nccc3NC(=O)C3CC3)CC2)cc1	CHRM1 agonist 18.7
CCOc1ccc(/C=C/C(=O)c2ccccc2)cc1	none
COc1ccc(CN2CCC(C(=O)c3cccc(Cl)c3)CC2)cc1	none
COc1cccc(CCN2CCC(CNS(=O)(=O)c3cc(-c4cc(C)no4)ccc3OC)CC2)c1	CHRM1 antagonist 37.0
COc1ccc(CCNC(=O)C2CC3Cn4c(nc5ccccc54)C3N2c2ccccc2)cc1 (stereo not given)	none
[O-]/[N+](=C/c1ccccc1)c1ccccc1	none
COc1cc(C2C(C#N)=C(N)N(Nc3ccccc3)C3=C2C(=O)CC(C)(C)C3)ccc1OCc1cccc(F)c1 (stereo not given)	CHO-K1 Ca antag 33
O=C(CNC(=O)c1cc(Cl)nc2ccccc12)Nc1ccccc1Br	none
O=C(Nc1ccccc1N1CCOCC1)c1cc(-c2ccco2)nc2ccccc12	CHRM1 antagonist 38
Cc1cc(C)c2nc(N3CCC(C(=O)NCCCN4CCCCC4)CC3)sc2c1	CHRM1 antagonist 76
Cn1ccnc1C1CCCCN1Cc1nc(Cc2cccc(C(F)(F)F)c2)no1 (stereo not given)	CHRM1 antagonist 54
C=CCN(CC(O)c1cccc([N+](=O)[O-])c1)C(C)CCc1ccccc1 (stereo not given)	CHRM1 antagonist 39
Cc1noc(C)c1COc1ccc(C(=O)OCC(N)=O)cc1	CHO-K1 Ca antag 27
CCc1nc2c(OCCOc3ccc(F)cc3)cccn2c1N(C)C(=O)c1ccc(C)cc1	none
CC(C)Cn1c(SCC(=O)N2CCN(S(=O)(=O)c3ccccc3)CC2)nc2ccccc21	CHRM1 antagonist 30
COc1cc(CN2CCN(C(c3ccccc3)c3ccccc3)CC2)cc(OC)c1OC	CHRM1 antagonist 96
FC(F)(F)c1cnc2c(c1)[nH]c(=S)n2-c1ccc(Cl)cc1	M1 ag parental 15.8
CCCCN1C(=O)C(CC(=O)NC2CCCCC2)CC(C(=O)N(CC)CC)=C1C (stereo not given)	none
CO/N=C/CC(=O)Nc1ccc(F)cc1F	none
O=C(CSCc1ccccc1)NNC(=S)Nc1cccc(Cl)c1Cl	none
CCCc1nc(NCc2ccccn2)c2nnn(Cc3ccccc3F)c2n1	CHO-K1 Ca antag 30.2
COc1ccc(NC(=O)Nc2cccc3c2O[C@H](CN(C)C(=O)Nc2ccc4c(c2)OCO4)[C@@H](C)CN([C@H](C)CO)C3=O)cc1	CHRM1 antagonist 33
CN(C)CCCOC(=O)C1c2ccccc2Oc2ccccc21	CHRM1 antagonist 97
Cc1cccc(OCc2nnc(SCC(=O)N3CC(=O)Nc4ccccc43)o2)c1	none
Cc1cc(C)c(OCC(=O)Nc2ccccc2N2CCOCC2)c(C)c1	CHRM1 agonist 18, M1 ag parental 17
O=S1(=O)CCS(=O)(=O)C1c1ccccc1	none
CCOC(=O)C1(CCOc2ccccc2)CCN(Cc2ccncc2)CC1	none
CC(C)COc1ccc(C(=O)N2C(=O)c3ccc(N)cc3C2=O)cc1	none
Cc1ccc(CN2CC(N3CC=CC3)CS2(=O)=O)cc1 (stereo not given)	none
CCOc1ccc(NC(=O)CCNC(=O)C2CCN(S(=O)(=O)c3ccccc3)CC2)cc1	none
CCc1nc2c(OCc3ccc(F)c(F)c3)cccn2c1N(C)C(=O)C1CC1	CHRM1 antagonist 25
COC(=O)c1cc(Br)ccc1NC(=O)Nc1ccccc1	none
CC(C)C(=O)NC(=S)Nc1ccc(S(=O)(=O)Nc2nccs2)cc1	M1 ag parental 16
CN1CCN(c2ccccc2NC(=O)c2ccccc2F)CC1	none
O=C(Nc1cccc(Cl)c1)ON=C1c2ccccc2-c2ccccc21	CHRM1 antagonist 29.0
N#Cc1ccc(NC(=O)Nc2ccc(Oc3ccc(NC(=O)Nc4ccc(C#N)cc4)cc3)cc2)cc1	none
CC(=O)Nc1ccc(S(=O)(=O)N2CCN(C(=O)c3ncoc3-c3ccccc3C)CC2)cc1	none
CC1Cc2nc(SCC(=O)NCc3ccccc3)n(Cc3ccccc3)c(=O)c2S1 (stereo not given)	CHRM1 antagonist 53
Cc1cc(C)nc(/N=C(\N)Nc2ccc(-c3ccccc3)cc2)n1	M1 ag parental 27
COc1ccc(-n2nc(C(=O)NCC(=O)N3CCN(c4ccccn4)CC3)c3ccccc3c2=O)cc1	none
CN(C)CC/C=C1\c2ccccc2Sc2ccc(Cl)cc21	CHRM1 antagonist 100
CCOC(=O)Cc1csc(NC(=O)C(NC(=O)C2CCC(C)CC2)C(C)C)n1 (stereo not given)	none
O=C(NC1(C(F)(F)F)N=C(c2ccccc2)NC1=O)c1ccccc1 (stereo not given)	CHO-K1 Ca antag 27
O=C(NCc1cccnc1)c1cc(C2CCCN(S(=O)(=O)c3ccccc3)C2)on1 (stereo not given)	none
COc1ccc(-n2ncc3c(N4CCN(Cc5ccccc5)CC4)ncnc32)cc1	CHRM1 antagonist 23
CCCCCn1c2c(c(=N)c3ccccc31)CCC2	none
Cc1cc2ncn(CC3CC3(Cl)Cl)c2cc1C (stereo not given)	none
CC[C@]1(C(=O)OC)[C@H]2C(=O)N(Cc3ccccc3)C(=O)[C@H]2[C@H]2CN=C(SCC(=O)c3ccccc3)N21	none
c1ccc(OCCN2CCN(C(c3ccccc3)c3ccccc3)CC2)cc1	CHRM1 antagonist 52
Cc1cc(NC(=O)CCC(=O)N(CC(=O)NC2CCCC2)Cc2ccc(F)cc2)no1	none
CCCCOc1ccccc1C(=O)NNC(=S)NC(=O)c1ccccc1[N+](=O)[O-]	CHRM1 agonist 19
Cc1cc(C)c(OCC(=O)Nc2ccccc2N2CCCCC2)c(C)c1	none
O=C(Cc1ccccc1)NC(NC(=O)Cc1ccccc1)c1cccc([N+](=O)[O-])c1	none
CC1(C)C2CCC(C2)C1(C)NC(=O)CN1CCN(Cc2ccccc2)CC1 (stereo not given)	none
CCOC(=O)C1CCCN(Cc2nc(N)nc(Nc3ccc(Cl)cc3)n2)C1 (stereo not given)	CHRM1 agonist 37.0
COCCNc1nc(NCc2ccccc2F)c2sccc2n1	none
Cc1cccc(NC(=O)CN2C(=O)c3ccccc3S2(=O)=O)n1	none
O=C1/C(=C\c2cc(Cl)c(O)c(Cl)c2)SC(=S)N1Cc1ccccc1	CHRM1 antagonist 54, CHRM1 agonist 51, M1 ag parental 16
CCOC(=O)c1ccccc1-n1c(C)cc(C2N=C(N)Nc3nc4ccccc4n32)c1C (stereo not given)	CHRM1 antagonist 81
CCOC(=O)c1c(NC(=O)CN2C(=O)NC3(CCCCC3C)C2=O)sc(C)c1CC (stereo not given)	M1 ag parental 23
CCN(CC)CCNC(=O)c1ccc(NC(=O)c2ccc(C(=O)c3ccccc3)cc2)cc1	none
CN1CCN(C2=Cc3cc(Cl)ccc3Sc3cc(F)ccc32)CC1	CHRM1 antagonist 82
